Compounds with a hit are over-represented: about 11% of the library has one in this group of screens.
JMJD2A Tudor inh = inhibitors of human JMJD2A Tudor domain; O75164; AlphaScreen JMJD2A-Tudor / H3K4me3 peptide binding; Potency, µM (titrated, usually from 114 µM), most hits filed as inhibitors; hit rate 4.4% among 390,000; AID 504339; further: nearly all actives have a fitted effect of over 50% in size
G9a block = G9a (human) methyltransferase inhibition; Potency, µM (highest dose often 102 µM), actives largely listed as inhibitors; hit rate 8.8% among 350,000; G9a H3K9 monomethylation, AlphaScreen, 2 h; further: nearly all actives have a fitted effect of over 75% in size
Target sequence (Q96KQ7 913-1193 limits assumed): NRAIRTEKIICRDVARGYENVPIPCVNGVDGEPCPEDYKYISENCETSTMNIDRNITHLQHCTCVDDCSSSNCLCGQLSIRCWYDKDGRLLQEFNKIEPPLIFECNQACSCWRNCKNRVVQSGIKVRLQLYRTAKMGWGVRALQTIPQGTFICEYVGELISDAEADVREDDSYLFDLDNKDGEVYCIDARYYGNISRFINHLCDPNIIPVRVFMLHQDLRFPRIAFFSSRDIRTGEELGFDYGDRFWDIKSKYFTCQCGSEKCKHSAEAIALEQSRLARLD
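Quantitative HTS format: methyltransferase activity on a biotin-tagged H3K9 peptide is measured by AlphaScreen, using a rabbit anti-monomethyl-H3K9 antibody with streptavidin donor and anti-IgG acceptor beads. Final levels are 20 nM enzyme, 500 nM peptide, 20 uM SAM; 2 h RT.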
BAZ2B block = blocks human BAZ2B; AlphaScreen BAZ2B-H3K14Ac peptide displacement; Potency, µM (highest dose often 114 µM), hits mostly inhibitors; hit rate 4.4% among 360,000; AID 504333; further: nearly all actives have a fitted effect of over 60% in size
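Inhibition is scored as reduced AlphaScreen emission. The BAZ2B/b-H3(5-23)K14Ac complex (50 nM each) in PBS pH 7.4, 0.01% Tween-20 meets compound (up to 110 uM) for 30 min at RT before bead addition.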
PLK1 PBD inh = PLK1 (human) polo-box domain binding inhibition; Plk1 PBD binding of FITC phosphopeptide, fluorescence polarization; Potency, µM, hits mostly inhibitors; hit rate 2.8% among 360,000; further: series mostly up to about 57 µM; nearly all actives have a fitted effect of over 65% in size
HP1b chromo inh = HP1-beta chromodomain-methylated histone interaction inhibition. AlphaScreen HP1-beta / biotin-H3K9me3 peptide binding. hit rate 0.56% among 390,000. P83916. Potency, µM (highest dose often 114 µM), actives largely listed as inhibitors; further: nearly all actives have a fitted effect of over 70% in size
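Compound inhibition of the preformed complex between 50 nM HP1-beta and 50 nM biotinylated H3K9me3 peptide was read by AlphaScreen. Buffer was PBS pH 7.4 with 0.01% Tween-20. Incubations ran 30 min at room temperature, with 10 ug/mL donor/acceptor beads.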
VDR inhibitor = inhibitors of human vitamin D receptor. P11473. VDR-SRC2-3 peptide fluorescence polarization, 2 h. hit rate 0.93% among 400,000. Potency, µM, actives largely listed as inhibitors
Target sequence (P11473 whole entry, looked up): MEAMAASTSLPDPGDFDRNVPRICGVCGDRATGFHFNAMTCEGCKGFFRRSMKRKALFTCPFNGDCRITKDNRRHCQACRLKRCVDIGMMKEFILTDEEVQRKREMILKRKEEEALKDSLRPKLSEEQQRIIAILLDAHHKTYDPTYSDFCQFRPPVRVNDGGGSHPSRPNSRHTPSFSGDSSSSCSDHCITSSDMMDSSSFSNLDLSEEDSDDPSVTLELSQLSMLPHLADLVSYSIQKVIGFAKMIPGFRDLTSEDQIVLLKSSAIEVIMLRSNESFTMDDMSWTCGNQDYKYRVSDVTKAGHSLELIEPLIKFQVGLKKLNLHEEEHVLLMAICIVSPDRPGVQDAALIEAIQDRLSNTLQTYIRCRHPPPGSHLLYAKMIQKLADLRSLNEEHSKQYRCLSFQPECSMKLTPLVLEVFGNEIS
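Compounds are added to VDR with labelled SRC2-3 coactivator peptide and held 2 h at room temperature. Inhibition of the VDR–peptide interaction is then read as a change in fluorescence polarization.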
Large screens that a line does not name were inactive. The call rests on the fitted dose curve; in most records, active means well fitted curve in the direction sought with a large enough effect; inconclusive means small, poorly fitted or top-dose-only effect, or another doubt; inactive means no such curve, though single readings can be large; an effect the other way counts as inactive or inconclusive.

O=C(Nc1cccc(-c2nc3ncccc3o2)c1)c1ccc2c(c1)OCO2	JMJD2A Tudor inh inconclusive, PLK1 PBD inh 26.7µM, VDR inhibitor inconclusive (no result: G9a block, BAZ2B block)
Cc1ccc(-c2cc(-c3ccccc3)no2)cc1	none
Cc1ccc(S(=O)(=O)N2CC=C(C(=O)NC3CC3)CC2)cc1	G9a block inconclusive, PLK1 PBD inh 21µM
CCCc1cc(CN2CCOCC2)c(O)c(CN2CCOCC2)c1O	JMJD2A Tudor inh 11µM, PLK1 PBD inh 6.7µM, HP1b chromo inh 25µM, VDR inhibitor 22µM (no result: G9a block, BAZ2B block)
COc1ccc(Cc2nnc(SCc3ccc([N+](=O)[O-])cc3)o2)cc1	BAZ2B block inconclusive, HP1b chromo inh inconclusive
COc1ccc(-n2nc([N+](=O)[O-])c(=NCCc3ccc(Cl)cc3)n2O)cc1	none
Cc1c(NC(=O)c2cc(-n3cnnc3)ccc2Cl)cccc1-c1nc2ccccc2o1	G9a block 2.5µM
CCc1ccc(OCC(=O)N2CCc3ccccc32)cc1	none
O=C(Nc1ccccc1F)c1nc(SCc2ccc(F)cc2)ncc1Cl	none (no result: PLK1 PBD inh)
Cc1cccnc1NC(=O)CSc1ncnc2sc(C)c(C)c12	JMJD2A Tudor inh inconclusive, G9a block 50µM, BAZ2B block inconclusive
CC(=O)Nc1cncc(-c2cccc(C(=O)N3CCOCC3)c2)n1	none (no result: JMJD2A Tudor inh, G9a block, BAZ2B block, HP1b chromo inh, VDR inhibitor)
CCCN(CCC)CCCNC(=O)C1CCN(S(=O)(=O)c2cccc3nsnc23)CC1	none
CO/N=C/C=C1/N(C)c2ccccc2C1(C)C	G9a block 50µM, BAZ2B block inconclusive
Cc1ccc(NS(=O)(=O)c2ccc(NC(=O)C(C)Sc3ccc(Cl)cc3)cc2)c(C)c1 (stereo not drawn)	PLK1 PBD inh 30µM
CN(C)c1ncc2nc(-c3ccc(Cl)cc3)c(=O)n(-c3ccccc3)c2n1	none (no result: JMJD2A Tudor inh, BAZ2B block, PLK1 PBD inh, HP1b chromo inh)
CC(C)=NNc1cc([N+](=O)[O-])cc2c1C(=O)N(C)S2=O (stereo not drawn)	G9a block 45µM, VDR inhibitor inconclusive
CC(=O)Nc1cccc(Oc2ncnc3scc(-c4ccc(C)cc4)c23)c1	JMJD2A Tudor inh inconclusive, BAZ2B block inconclusive
O=C(Nc1cc(S(=O)(=O)N2CCOCC2)ccc1O)c1ccco1	PLK1 PBD inh 29.9µM
CCO/C=C1\C(=O)N(CC)c2ccccc21	none
COc1ccc(C2C(C(=O)c3sc(C)nc3C)=C(O)C(=O)N2CCCn2ccnc2)cc1 (stereo not drawn)	none (no result: G9a block, BAZ2B block)
COCCC(=O)Nc1ccc2c(c1)CN(C(=O)c1ccc(CSC)o1)CC2	G9a block 50µM, PLK1 PBD inh inconclusive
O=S(=O)(Nc1nc2ccccc2s1)c1ccc(Cl)s1	G9a block inconclusive, PLK1 PBD inh inconclusive
CCN(CC)c1ccc(NC(=O)c2cc(CN3CCCC3)on2)c(C)c1	JMJD2A Tudor inh inconclusive, G9a block 14.1µM, BAZ2B block inconclusive (no result: PLK1 PBD inh)
Nc1c(-c2n[nH]c(=S)n2-c2ccc(Cl)cc2Cl)cnn1-c1ccccc1	G9a block 4.5µM
COc1cc(/C=C2\SC(=S)NC2=O)ccc1OS(=O)(=O)c1ccccc1	G9a block 11.2µM, BAZ2B block 44.7µM (no result: JMJD2A Tudor inh, PLK1 PBD inh, HP1b chromo inh, VDR inhibitor)
COCCNC(=O)CSc1nc2cc3c(cc2c(=O)n1CCCC(=O)NCc1ccc2c(c1)OCO2)OCO3	none (no result: PLK1 PBD inh)
COc1ccc(NCC(=O)N/N=C/C(C)c2ccccc2)cc1 (stereo not drawn)	JMJD2A Tudor inh inconclusive, G9a block 28.2µM, BAZ2B block inconclusive
CC(C)c1cc2c(s1)c1cnn(Cc3ccccc3F)c(=O)c1n2C	none (no result: G9a block, BAZ2B block, PLK1 PBD inh, HP1b chromo inh, VDR inhibitor)
Cc1csc(=O)n1CCC(=O)OCC(=O)NNC(=O)c1ccc(Cl)cc1	G9a block 45µM, PLK1 PBD inh inconclusive
COc1cccc(-c2nc(NC(C)C)c3ccccc3n2)c1O	JMJD2A Tudor inh 50µM, G9a block inconclusive, BAZ2B block inconclusive
O=C(CSc1ccncc1)Nc1ccc(S(=O)(=O)Nc2nccs2)cc1	BAZ2B block inconclusive (no result: G9a block)
Cc1cc(NC(=O)CN2CCN(c3ccc(O)cc3)CC2)no1	JMJD2A Tudor inh 89µM, HP1b chromo inh inconclusive
Cc1ccc(CN2C(=O)N/C(=C\c3cccn3-c3cccc(C(=O)O)c3)C2=O)cc1	JMJD2A Tudor inh 45µM, G9a block 16µM, BAZ2B block 35µM, PLK1 PBD inh inconclusive, HP1b chromo inh inconclusive
O=C(CC(Nc1cccc(Cl)c1Cl)C(=O)OCC(=O)c1cccs1)c1ccccc1 (stereo not drawn)	none
CCOc1ccc(N2C(=O)CC(Sc3nc4ccc(OCC)cc4s3)C2=O)cc1 (stereo not drawn)	none (no result: G9a block, BAZ2B block)
O=S(=O)(Nc1cc(O)cc2cccnc12)c1ccc(Cl)s1	JMJD2A Tudor inh 79µM (no result: G9a block, BAZ2B block, PLK1 PBD inh, HP1b chromo inh, VDR inhibitor)
Cc1nn(S(=O)(=O)c2cccc([N+](=O)[O-])c2)c(C)c1Br	G9a block inconclusive, BAZ2B block inconclusive
Cc1onc(-c2ccccc2Cl)c1C(=O)N(C)Cc1ccccc1	none
N#CC(C#N)=Cc1cc2ccccc2nc1N1CCCCC1	JMJD2A Tudor inh inconclusive, G9a block inconclusive, BAZ2B block 40µM, PLK1 PBD inh inconclusive, VDR inhibitor 71µM
CC(=O)N1CCN(S(=O)(=O)c2cccc(C(=O)Nc3ccc4c(c3)CCC4)c2)CC1	G9a block 28µM
CCC1CCCCN1C(=O)CSc1nc2c([nH]c3ccccc32)c(=O)n1-c1ccc(OC)cc1 (stereo not drawn)	none (no result: PLK1 PBD inh)
CCn1nc(C(=O)OCC(=O)c2ccc3c(c2)OCCO3)c2ccccc2c1=O	JMJD2A Tudor inh 50µM, G9a block inconclusive, PLK1 PBD inh 21µM, VDR inhibitor inconclusive
COc1ccc(-c2noc(-c3ccc4c(c3)OCO4)n2)cc1	none
C[C@@H]1O[C@@H](OC2C(O)C(OCCc3ccc(O)c(O)c3)OC(CO)C2OC(=O)/C=C/c2ccc(O)c(O)c2)[C@H](O)[C@H](O)[C@H]1O (stereo partly drawn)	G9a block inconclusive, BAZ2B block 32µM (no result: JMJD2A Tudor inh, PLK1 PBD inh, HP1b chromo inh, VDR inhibitor)
COc1ccc(-c2c(C)nn3c(N4CCN(c5cc(Cl)ccc5C)CC4)cc(C)nc23)cc1OC	none (no result: PLK1 PBD inh)
Cc1cn(CC(=O)NCCc2ccccn2)c(=O)[nH]c1=O	JMJD2A Tudor inh inconclusive, PLK1 PBD inh 21µM (no result: G9a block, BAZ2B block)
Cc1ccc(NC(=O)Cn2c(=O)c3ccc(Cl)cc3n3nncc23)cc1	none (no result: PLK1 PBD inh)
O=C(Nc1ccc(F)cc1F)c1cncc(Br)c1	none
COc1ccc(-c2nnc(N(C)C(=O)c3ccno3)s2)cc1	none
CCOc1ccc(CN2CCNC(=O)C2CC(=O)NCc2csc(C)n2)cc1 (stereo not drawn)	none (no result: G9a block)
O=C(COC(=O)/C=C/c1cccc(Cl)c1)NC1CC1	none
CC(=O)c1cccc(OCCCOc2cccc3cccnc23)c1	none
CC1=CC2C(=O)c3cccc(O)c3C(=O)C2C(O)=C1 (stereo not drawn)	VDR inhibitor 25µM (no result: JMJD2A Tudor inh, G9a block, BAZ2B block, PLK1 PBD inh, HP1b chromo inh)
CCOc1ccccc1CNC(=O)CCc1cn(C)c2ccccc12	JMJD2A Tudor inh inconclusive, BAZ2B block inconclusive
CC1CCN(S(=O)(=O)c2ccc3c(c2)c(=O)c(C(=O)NCCc2ccccc2)cn3C)CC1	none (no result: BAZ2B block, PLK1 PBD inh)
CCOc1ccc(CNS(=O)(=O)c2ccc(-c3coc(C)n3)cc2)cc1OC	none (no result: PLK1 PBD inh)
CCOc1ccc(C(=O)N/N=C(\c2ccccc2)c2ccccn2)cc1	BAZ2B block 79.4µM
